Measured values published in PubChem BioAssay.
Calls of active or inactive are those of the source.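 How the source made its calls, unless noted: active means inhibition at or above 50% at 10 µM; inactive means inhibition below 50%.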

Tests used:
[1] = inhibitors of TNFa-induced NFkB p65 translocation, primary screen, imaging, HUVEC, MLSMR starter and 10KST1 sets (AID 438;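 active means inhibition above 20% together with a positive visual image hit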;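 further: compound added about 3h40 before a 20 min TNFalpha stimulation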;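 on inhibition: signal is the nuclear over cytoplasmic p65 intensity ratio per well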); details: HUVEC TNFa-induced p65 nuclear translocation; cell count: measured here: nuclei count (cytotoxicity indicator), at 2.08 µM; inhibition: at 2 µM, stronger effect = higher value, 0% TNFa-plus-vehicle, 100% no-TNFa wells
[2] = inhibitors of mutant huntingtin aggregation, primary screen, imaging, exon1htt(103Q)mCFP cells, high-content imaging (AID 483;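 active means visual image review flags a hit and inhibition of aggregation exceeds 20%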;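 further: compound exposure lasted 3 days before fixation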;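 on nuclei count: percent of the per-plate median nuclei count of sample wells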); details: exon1htt(103Q)mCFP cell line, aggregate imaging, at 2 µM; inhibition of aggregation: stronger effect = higher value; nuclei count: measured here: cell count, toxicity
[3] = inhibitors of E-selectin induction by TNFa, primary screen, imaging, HUVEC, immunofluorescence, MLSMR starter and 10KST1 sets (AID 487;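 active means visually confirmed hit in the image check and inhibition above 20%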;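 on inhibition: signal is fraction of cell area covered by stained E-selectin grains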;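 on nuclei count: 100% = median nuclei count of all wells on the same plate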); details: HUVEC TNFalpha-induced E-selectin immunofluorescence imaging, at 2 µM; inhibition: stronger effect = higher value; nuclei count: measured here: cell number, toxicity
[4] = target: Voltage-gated potassium channel subunit beta-2 (Rattus norvegicus) (UniProt P62483); experiment: KvBeta enzyme negative modulators, primary screen, biochemical, NADPH fluorescence (AID 622;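 active means fluorescence slope higher than the sample average by over 3 SD, cut at about -0.22 in these data, passing the limit was not always enough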;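 further: slope of raw intensity against log time taken from 70 to 1610 s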); details: recombinant KvBeta, 4-cyanobenzaldehyde reduction, at 10 µM, stronger effect = higher value
[5] = target: Voltage-gated potassium channel subunit beta-2 (Rattus norvegicus) (UniProt P62483); experiment: KvBeta positive modulators, primary screen, biochemical, NADPH fluorescence (AID 623;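 active means NADPH fluorescence slope more negative than the mean of all samples by about 3 SD, 99.7% confidence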;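 further: fluorescence intensity change per second fitted from 20 to 320 s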); details: Recombinant KvBeta, NADPH fluorescence decrease slope, 10 min; at 10 µM; stronger effect = lower value
[6] = target: Alpha-2C adrenergic receptor (Homo sapiens) (UniProt P18825); experiment: modulators of alpha2C/GIRK thallium flux, primary screen, cell-based, HEK293 alpha2C/GIRK1/2 (AID 624;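 active means fluorescence slope after compound addition differing from the mean of all screened samples at 99.7% confidence, in either direction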;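 further: slope of fluorescence ratio to pre-addition baseline per second over 15 to 24 s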); details: thallium flux BTC fluorescence, at 10 µM, actives lie on both sides
[7] = inhibitors of Sendai virus-induced IRF3 signaling, primary screen, TLR/RLR signaling modifier project, cell-based, Sendai virus stimulus, luciferase, 10K MLSCN set (AID 602276); details: HEK293 RL24 IRF3 luciferase reporter, at 10 µM, stronger effect = higher value;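 further: firefly luciferase from ISG56 promoter only with Renilla not read in this screen; 0% = Sendai virus plus DMSO and 100% = medium plus DMSO without virus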
[8] = inhibitors of poly I:C-induced TLR3 signaling, primary screen, cell-based, poly I:C stimulus, luciferase, 10K MLSCN set (AID 602277;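 active means inhibition of the reporter signal at or above 50%; inactive means inhibition below 50%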); details: HEK293-TLR3 RL24 IRF3 luciferase reporter, at 10 µM, stronger effect = higher value

Sequence of Alpha-2C adrenergic receptor (Homo sapiens) (P18825 whole entry, looked up): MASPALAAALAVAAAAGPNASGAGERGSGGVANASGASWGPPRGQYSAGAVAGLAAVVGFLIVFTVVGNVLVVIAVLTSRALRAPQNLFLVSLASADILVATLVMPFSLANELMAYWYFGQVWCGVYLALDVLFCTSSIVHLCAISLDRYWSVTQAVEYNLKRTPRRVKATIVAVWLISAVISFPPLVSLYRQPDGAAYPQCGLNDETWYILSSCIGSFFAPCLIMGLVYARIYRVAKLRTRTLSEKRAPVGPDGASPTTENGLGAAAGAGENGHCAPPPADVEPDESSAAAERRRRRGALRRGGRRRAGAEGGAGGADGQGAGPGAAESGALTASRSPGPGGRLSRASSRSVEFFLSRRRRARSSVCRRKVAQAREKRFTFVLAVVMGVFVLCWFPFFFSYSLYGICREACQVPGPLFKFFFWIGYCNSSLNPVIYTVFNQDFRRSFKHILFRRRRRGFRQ
Sequence of Voltage-gated potassium channel subunit beta-2 (Rattus norvegicus) (P62483 whole entry, looked up): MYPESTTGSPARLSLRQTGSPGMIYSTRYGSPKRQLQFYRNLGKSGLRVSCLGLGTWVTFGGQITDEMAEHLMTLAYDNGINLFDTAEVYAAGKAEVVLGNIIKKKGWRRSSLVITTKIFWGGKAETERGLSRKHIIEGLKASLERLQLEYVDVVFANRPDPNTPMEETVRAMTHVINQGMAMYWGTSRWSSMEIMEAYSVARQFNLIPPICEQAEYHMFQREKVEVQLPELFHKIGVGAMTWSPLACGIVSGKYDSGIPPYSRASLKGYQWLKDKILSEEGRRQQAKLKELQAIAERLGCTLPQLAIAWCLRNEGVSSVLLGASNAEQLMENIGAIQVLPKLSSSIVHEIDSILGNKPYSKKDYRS

| SMILES | cell count [1] | inhibition [1] | inhibition of aggregation [2] | nuclei count [2] [%] | inhibition [3] | nuclei count [3] [%] | fluorescence slope [4] | NADPH fluorescence slope [5] | slope [6] | inhibition [7] | inhibition [8] |
| --- | --- | --- | --- | --- | --- | --- | --- | --- | --- | --- | --- |
| CC(C)OC(=O)CSc1nnc(-c2ccc(O)cc2)n1Cc1ccccc1 | 289 | -1% (inactive) | 12.9% (inactive) | 106 | -57.2% (inactive) | 105 | -0.415 (inactive) | -4.5e-05 (inactive) | 0.00549 (inactive) | 20.3% (inactive) | 16.8% (inactive) |
| COc1ccccc1C(=O)NCCNC(=O)c1ccco1 | 388 | 6.3% (inactive) | 5.6% (inactive) | 110 | -78% (inactive) | 113 | -0.412 (inactive) | -4.6e-05 (inactive) | 0.00705 (inactive) | -4.73% (inactive) | -9.5% (inactive) |
| COc1ccc(N2CCN(CCCNC(=O)C3CCCN(S(=O)(=O)c4cnc[nH]4)C3)CC2)cc1 (stereo not drawn) | 604 | 33.9% (active) | -29.9% (inactive) | 89.3 | -87.7% (inactive) | 122 | -0.537 (inactive) | -5.9e-06 (inactive) | 0.0058 (inactive) | -10.4% (inactive) | 17.4% (inactive) |
| O=S(=O)(c1ccc2c(c1)OCCO2)N1CCN(Cc2ccc3c(c2)OCO3)CC1 | 632 | 1.9% (inactive) | 0.7% (inactive) | 100 | -24.5% (inactive) | 113 | -0.345 (inactive) | -5.1e-05 (inactive) | 0.00449 (inactive) | 9.49% (inactive) | 25.6% (inactive) |
| O=C(CN1C(=O)CC(c2ccco2)Sc2ccccc21)Nc1ccccc1F (stereo not drawn) | 551 | -2.9% (inactive) | -3.5% (inactive) | 111 | -28.3% (inactive) | 110 | -0.588 (inactive) | 1.9e-05 (inactive) | 0.00681 (inactive) | 12.5% (inactive) | 15.3% (inactive) |
| Cc1ccccc1-c1nc(CN2CCC(C(=O)NC3CCN(Cc4ccccc4)CC3)CC2)c(C)o1 | 612 | 3.7% (inactive) | -89.7% (inactive) | 107 | 13% (inactive) | 108 | -0.561 (inactive) | -3e-05 (inactive) | 0.0054 (inactive) | -19.2% (inactive) | 78% (active) |
| O=C(Cn1nc(-c2ccc3c(c2)OCCO3)ccc1=O)Nc1ccc(N2CCOCC2)cc1 | 270 | 11.8% (inactive) | -53.9% (inactive) | 90.7 | -60.3% (inactive) | 111 | -0.429 (inactive) | -5.2e-05 (inactive) | 0.00403 (inactive) | 2.21% (inactive) | 21% (inactive) |
| COC(=O)c1c(-c2cccs2)csc1NC(=O)CN1CCOCC1 | 345 | 6% (inactive) | -6.9% (inactive) | 106 | -22.6% (inactive) | 119 | -0.519 (inactive) | -5.2e-05 (inactive) | 0.00516 (inactive) | 16.1% (inactive) | 3.26% (inactive) |
| COC(=O)Cn1c(CN2CCN(c3ccccc3F)CC2)nc2c1c(=O)n(C)c(=O)n2C | 633 | -1.4% (inactive) | -18.2% (inactive) | 90.2 | 7.8% (inactive) | 87.6 | -0.555 (inactive) | -3.8e-05 (inactive) | 0.0082 (inactive) | 7.96% (inactive) | 19.6% (inactive) |
| O=C(CSc1ncnc2c1oc1ccccc12)Nc1ccccc1F | 613 | -13.5% (inactive) | -13.9% (inactive) | 107 | -10.1% (inactive) | 116 | -0.549 (inactive) | 3.9e-06 (inactive) | 0.00808 (inactive) | 1.97% (inactive) | 16.6% (inactive) |
| Nc1nc(N2CCCCC2)nc(N(c2ccccc2)c2ccccc2)n1 | 710 | -2.9% (inactive) | 23.2% (inactive) | 88 | -33% (inactive) | 91.6 | -0.544 (inactive) | -5.4e-05 (inactive) | 0.00708 (inactive) | 10.2% (inactive) | 34.4% (inactive) |
| C=C(C)Cn1c(-c2ccccc2)nc2ccccc21 | 326 | -5.5% (inactive) | -4.2% (inactive) | 113 | -17.6% (inactive) | 104 | -0.512 (inactive) | -5.5e-05 (inactive) | 0.00476 (inactive) | 14.4% (inactive) | 2.46% (inactive) |
| Cc1cc(C)c(NC(=O)C2CSCCS2)c(C)c1 (stereo not drawn) | 484 | 4.7% (inactive) | 23.2% (inactive) | 96 | -55.7% (inactive) | 111 | -0.392 (inactive) | -6.2e-05 (inactive) | 0.00428 (inactive) | -3.4% (inactive) | -35.7% (inactive) |
| Cc1ccc(CNC(=O)C2CCCN(S(=O)(=O)c3cnc[nH]3)C2)cc1 (stereo not drawn) | 768 | -11% (inactive) | -30.5% (inactive) | 102 | -23.4% (inactive) | 92.7 | -0.538 (inactive) | -1.6e-05 (inactive) | 0.00735 (inactive) | -2.34% (inactive) | 15.9% (inactive) |
| O=C(OCn1nnc2ccccc2c1=O)c1cc2ccccc2o1 | 544 | -3.9% (inactive) | 19.5% (inactive) | 76.7 | -10.4% (inactive) | 90.4 | -0.447 (inactive) | -3.1e-05 (inactive) | 0.00552 (inactive) | -2.91% (inactive) | 27.7% (inactive) |
| O=c1[nH]c(N2CCCCC2)nc2c1CCCC2 | 581 | 0.9% (inactive) | 5.9% (inactive) | 107 | 9.4% (inactive) | 102 | -0.265 (inactive) | -2.4e-05 (inactive) | 0.00576 (inactive) | 17% (inactive) | 12.8% (inactive) |
| COc1ccc(N2CCN(Cc3nc4c(c(=O)n(C)c(=O)n4C)n3Cc3ccccc3C)CC2)cc1 | 719 | -14% (inactive) | 5.8% (inactive) | 100 | -7.8% (inactive) | 129 | -0.428 (inactive) | -2.3e-05 (inactive) | 0.00487 (inactive) | 14.4% (inactive) | 39.9% (inactive) |
| COc1ccc(NC(=O)CN2CCN(CC(=O)Nc3cc(OC)cc(OC)c3)CC2)cc1 | 306 | -3.6% (inactive) | 8% (inactive) | 89.1 | 4.7% (inactive) | 84.6 | -0.442 (inactive) | -0.000127 (inactive) | 0.00643 (inactive) | 13.3% (inactive) | 32.4% (inactive) |
| COc1cc(C(=O)NCCc2ccc3c(c2)OCCO3)ccc1OCC(=O)N1CCOCC1 | 632 | 2.4% (inactive) | 11.3% (inactive) | 87.3 | -76.6% (inactive) | 96.6 | -0.298 (inactive) | -5.4e-05 (inactive) | 0.00507 (inactive) | 14.7% (inactive) | 15.3% (inactive) |
| CCc1nnc(NC(=O)CSc2nnc3scc(-c4ccc(C)cc4)n23)s1 | 684 | -32.6% (inactive) | 9.1% (inactive) | 96.5 | -5.3% (inactive) | 104 | -0.504 (inactive) | -0.000345 (inactive) | 0.00638 (inactive) | 14.5% (inactive) | 14.2% (inactive) |
| Cc1ccc(N2CCN(C(=O)c3ccccc3)CC2)c(C)c1 | 484 | -0.5% (inactive) | 1.9% (inactive) | 100 | -70.1% (inactive) | 106 | -0.413 (inactive) | -6.4e-05 (inactive) | 0.00418 (inactive) | 12% (inactive) | 0.924% (inactive) |
| CCSc1nnc(NC(=O)c2csc(C)c2)s1 | 366 | 4.2% (inactive) | 12.8% (inactive) | 101 | -18.6% (inactive) | 104 | -0.592 (inactive) | -1.3e-05 (inactive) | 0.00352 (inactive) | -36.6% (inactive) | -89.7% (inactive) |
| Cc1nc2ccccc2c(=O)n1CC(=O)N1CCOCC1 | 558 | -17.1% (inactive) | 11.6% (inactive) | 78.3 | 22.8% (inactive) | 89.9 | -0.503 (inactive) | -4.9e-05 (inactive) | 0.00461 (inactive) | 14.1% (inactive) | 13.2% (inactive) |
| COc1ccc(-n2ccnc2SCC(=O)NCc2ccc3c(c2)OCO3)cc1 | 495 | 0.2% (inactive) | -17.1% (inactive) | 110 | -80% (inactive) | 123 | -0.596 (inactive) | -2.8e-06 (inactive) | 0.006 (inactive) | 11.9% (inactive) | 32.1% (inactive) |
| O=C(CSc1nnc(-c2ccccc2F)o1)OCc1ccccc1 | 323 | 8.7% (inactive) | -1.8% (inactive) | 89.1 | -69.6% (inactive) | 99.9 | -0.428 (inactive) | 1.9e-05 (inactive) | 0.00527 (inactive) | 4.91% (inactive) | 34.1% (inactive) |
| c1ccc(Cc2ccc(OCCn3cncn3)cc2)cc1 | 755 | -5.6% (inactive) | -15.5% (inactive) | 102 | -68.7% (inactive) | 108 | -0.477 (inactive) | 1.2e-05 (inactive) | 0.00592 (inactive) | -18.4% (inactive) | -0.13% (inactive) |
| CCOC(=O)c1ccccc1NC(=O)N1CCn2c(C)ccc2C1CC (stereo not drawn) | 383 | 2.8% (inactive) | -42% (inactive) | 105 | -50.1% (inactive) | 110 | -0.579 (inactive) | -3.2e-05 (inactive) | 0.00545 (inactive) | -0.392% (inactive) | 8.3% (inactive) |
| CCOc1cc(NC(=O)c2ccco2)c(OCC)cc1NC(=O)Cc1cccc(OC)c1 | 592 | -14.5% (inactive) | -4.3% (inactive) | 107 | 22.4% (inactive) | 102 | -0.397 (inactive) | -5.1e-05 (inactive) | 0.00431 (inactive) | -6.51% (inactive) | -45.9% (inactive) |
